In all, about 39,000 compounds went through this assay and about 1,500 (3.8%) were called active. The entries come from a sample that favours actives as a whole.

In this test the test system is HSkMC (human skeletal muscle cells). The test can be described thus: cytotoxicity call (relative viability < 0.9). To be noted: 10 µM.
For the compound `COc1ccc2c3c([nH]c2c1)[C@H](CO)N(C[C@]13CN(CC2CCCCC2)C1)C(=O)Nc1cccc(c1)F`, the cytotoxicity call is “active”.
The value for `CC(C)NC(=O)Nc1ccc2c(c1)CC(=O)N([C@@H](C)CO)C[C@@H](C)[C@@H](CN(C)C(=O)NC1CCCCC1)O2` was “inactive”; that for `C[C@@H]1CN([C@@H](C)CO)C(=O)Cc2cc(NS(=O)(=O)c3ccc(F)cc3)ccc2O[C@@H]1CN(C)Cc1ccc(Cl)c(Cl)c1` was “active”.
The value for `O=C1C=CC(O)(/C=C/C(=O)O[C@@H]2[C@@H](O)[C@H](Oc3ccc(O)cc3)O[C@H](CO)[C@H]2O)C=C1` was “inactive”; that for `C[C@H](CO)N1C[C@H](C)[C@@H](CN(C)C(=O)Nc2ccccc2F)Oc2ncc(Br)cc2C1=O` was “inactive”.
For the compound `O=C1c2cccc(O)c2C(=O)c2c(O)cccc21`, the cytotoxicity call is “inactive”.
The result for `COc1ccc(CN(C)C[C@H]2Oc3ccc(NC(=O)CCN4CCOCC4)cc3C(=O)N([C@H](C)CO)C[C@H]2C)cc1` reads “inactive”.
The result for `CC(C)NC(=O)N(C)C[C@@H]1Oc2c(NS(=O)(=O)c3cn(C)cn3)cccc2C(=O)N([C@@H](C)CO)C[C@@H]1C` reads “inactive”; that for `COc1ccc(C#Cc2ccc3c(c2)[C@]2(C(=O)N3)[C@H](C(N)=O)[C@H]3C(=O)O[C@H](c4ccccc4)[C@H](c4ccccc4)N3[C@@H]2c2ccccc2OCCO)cc1`, “active”.
For `Cc1noc(C)c1S(=O)(=O)N(C)C[C@@H]1OCCCC[C@@H](C)Oc2ccc(NC(=O)Nc3ccccc3)cc2C(=O)N([C@H](C)CO)C[C@H]1C`, the cytotoxicity call was “inactive”.
The value for `O=C(C[C@@H]1CC[C@@H]2[C@H](COC[C@H](O)CN2S(=O)(=O)c2ccccc2)O1)NCc1ccncn1` was “inactive”.
The value for `COc1ccc2c3c([nH]c2c1)[C@@H](CO)N(CC1CCCCC1)C[C@]13CN(C1)C(=O)Nc1cccc(c1)F` was “inactive”; that for `C[C@@H]1CN([C@@H](C)CO)C(=O)Cc2cc(NC(=O)Nc3ccc(C(F)(F)F)cc3)ccc2O[C@@H]1CN(C)Cc1ccc(C(F)(F)F)cc1` was “active”.
The result for `COc1ccc2c3c([nH]c2c1)[C@@H](CO)N(Cc1ccccc1)C[C@]13CCN(CC1)C(=O)Nc1cccc(c1)F` reads “inactive”; that for `C[C@@H]1CN([C@@H](C)CO)C(=O)Cc2cc(NS(=O)(=O)c3ccc(F)cc3)ccc2O[C@H]1CN(C)Cc1ccc(Oc2ccccc2)cc1`, “inactive”.
`O=C(O[C@@H]1O[C@H]2COC(=O)c3cc(O)c(O)c(O)c3-c3c(cc(O)c(O)c3O)C(=O)O[C@@H]([C@H]1O)[C@@H]2O)c1cc(O)c(O)c(O)c1`: the cytotoxicity call is “inactive”.
On to `C[C@H]1CN([C@@H](C)CO)C(=O)c2cc(NS(C)(=O)=O)ccc2O[C@H]1CN(C)Cc1ccc2c(c1)OCO2`, for which the cytotoxicity call was “inactive”.
With `C[C@H](CO)N1C[C@H](C)[C@H](CN(C)Cc2ccncc2)Oc2ccc(NC(=O)Nc3cccc4ccccc34)cc2CC1=O`, the cytotoxicity call is “active”.
The result for `CCOC(=O)N(C)C[C@H]1OCc2cn(nn2)CCCC(=O)N([C@@H](C)CO)C[C@@H]1C` reads “inactive”.
The value for `C[C@@H]1CN([C@H](C)CO)C(=O)c2cc(NC(=O)Nc3ccc(F)cc3)ccc2O[C@@H]1CN(C)Cc1ccc(-c2ccccc2)cc1` was “active”.
In the case of `COc1ccc(S(=O)(=O)N[C@H]2C=C[C@@H](CC(=O)N3CCN(c4ccccc4)CC3)O[C@@H]2CO)cc1`, the cytotoxicity call was “inactive”.
The result for `COC(=O)C1=C(C)NC(C)=C(C(=O)OCCN2CCN(C(c3ccccc3)c3ccccc3)CC2)C1c1cccc([N+](=O)[O-])c1` (configuration not stated) reads “inactive”.
On to `C[C@@H]1CN([C@@H](C)CO)C(=O)Cc2cc(NC(=O)Nc3ccc4c(c3)OCO4)ccc2O[C@@H]1CN(C)Cc1ccc(Cl)c(Cl)c1`, for which the cytotoxicity call is “inactive”.
The value for `C[C@@H]1CN([C@H](C)CO)C(=O)c2cccc(NS(=O)(=O)c3ccccc3)c2O[C@@H]1CN(C)Cc1ccc(Cl)c(Cl)c1` was “inactive”; that for `CC(C)NC(=O)N(C)C[C@H]1Oc2ccc(NC(=O)NC3CCCCC3)cc2C(=O)N([C@@H](C)CO)C[C@H]1C` was “inactive”; that for `C[C@@H]1CCCCO[C@@H](CN(C)C(=O)Nc2cccc3ccccc23)[C@@H](C)CN([C@H](C)CO)C(=O)c2cc(NC(=O)C3CCCCC3)ccc2O1` was “active”.
Turning to `C[C@H](CO)N1C[C@H](C)[C@@H](CN(C)C(=O)CCCN(C)C)OCCCC[C@H](C)Oc2ccc(NS(=O)(=O)c3cn(C)cn3)cc2C1=O`, the cytotoxicity call is “inactive”.
As to `COc1ccc(S(=O)(=O)Nc2ccc3c(c2)C(=O)N([C@H](C)CO)C[C@H](C)[C@@H](CN(C)Cc2ccc(Cl)c(Cl)c2)OCCCC[C@@H](C)O3)cc1`, the cytotoxicity call was “inactive”.
The value for `Cn1nnc2c(Cl)ncnc21` was “inactive”; that for `C[C@H](CO)N1C[C@H](C)[C@@H](CN(C)Cc2ccc(-c3ccccc3)cc2)Oc2ccc(NS(=O)(=O)c3ccccc3)cc2CC1=O` was “inactive”.
As for `C[C@@H]1CN([C@@H](C)CO)C(=O)c2cccc(NC(=O)Nc3ccccc3)c2O[C@H]1CN(C)Cc1ccc(Oc2ccccc2)cc1`, the cytotoxicity call is “inactive”.
The result for `COc1ccccc1S(=O)(=O)N(C)C[C@H]1OCc2cn(nn2)CCCC(=O)N([C@H](C)CO)C[C@H]1C` reads “inactive”; that for `COCC(=O)N1C[C@@H](C)[C@H](OC)CN(C)C(=O)c2cc(NC(=O)c3ccc(OC)cc3)ccc2OC[C@H]1C`, “inactive”; that for `COc1ccc(NC(=O)Nc2cccc3c2O[C@H](CN(C)Cc2ccc(-c4ccccc4)cc2)[C@H](C)CN([C@@H](C)CO)C3=O)cc1`, “inactive”.
As to `C[C@H](CO)N1C[C@H](C)[C@@H](CN(C)Cc2ccc(Oc3ccccc3)cc2)Oc2cc(-c3ccncc3)ccc2S1(=O)=O`, the cytotoxicity call is “inactive”.
On to `C[C@H](CO)N1C[C@H](C)[C@@H](CN(C)Cc2ccc(Cl)c(Cl)c2)Oc2ccc(NS(=O)(=O)c3ccc(Cl)cc3)cc2C1=O`, for which the cytotoxicity call is “active”.
The result for `C[C@@H]1CN([C@H](C)CO)C(=O)c2cc(NS(=O)(=O)c3ccc(F)cc3)ccc2O[C@H]1CN(C)Cc1ccc(-c2ccccc2)cc1` reads “inactive”; that for `COc1ccc(NC(=O)Nc2ccc3c(c2)CC(=O)N([C@@H](C)CO)C[C@@H](C)[C@H](CN(C)Cc2ccc(C(F)(F)F)cc2)O3)cc1`, “inactive”; that for `C[C@H]1CN([C@@H](C)CO)S(=O)(=O)c2ccc(C#Cc3ccncc3)cc2O[C@@H]1CN(C)C(=O)C1CCCCC1`, “inactive”.
The result for `O=C(C[C@H]1CC[C@H]2[C@@H](COC[C@H](O)CN2C(=O)Nc2cccc(F)c2)O1)NCCCN1CCOCC1` reads “inactive”.
The value for `COc1ccccc1C#Cc1cnc2c(c1)C(=O)N([C@H](C)CO)C[C@H](C)[C@@H](CN(C)C(=O)CC1CC1)O2` was “inactive”; that for `CC(C)(N)CO.Cn1c(=O)c2[nH]c(Br)nc2n(C)c1=O` was “inactive”; that for `O=C(OCC1OC(OC(=O)c2cc(O)c(O)c(OC(=O)c3cc(O)c(O)c(O)c3)c2)C(OC(=O)c2cc(O)c(O)c(OC(=O)c3cc(O)c(O)c(O)c3)c2)C(OC(=O)c2cc(O)c(O)c(OC(=O)c3cc(O)c(O)c(O)c3)c2)C1OC(=O)c1cc(O)c(O)c(OC(=O)c2cc(O)c(O)c(O)c2)c1)c1cc(O)c(O)c(OC(=O)c2cc(O)c(O)c(O)c2)c1` (configuration not stated) was “inactive”.
Regarding `C[C@@H]1CN([C@H](C)CO)C(=O)Cc2cc(NC(=O)Nc3ccccc3)ccc2O[C@@H]1CN(C)Cc1ccc(-c2ccccc2)cc1`, the cytotoxicity call was “active”.
Take `Nc1ccc(Nc2ccccc2)cc1`: the cytotoxicity call is “inactive”.
The value for `C[C@H]1CN([C@@H](C)CO)C(=O)c2cc(NC(=O)Nc3ccc4c(c3)OCO4)ccc2O[C@@H]1CN(C)Cc1ccc(Cl)c(Cl)c1` was “inactive”.
The result for `Cc1ccc(NC(=O)Nc2cc(C(F)(F)F)ccc2F)cc1Nc1ccc2c(c1)NC(=O)/C2=C\c1ccc[nH]1` reads “active”; that for `CC(=O)OC1CCC2(C)C(CC(OC(C)=O)C3(C)C2CCC2(C)C(c4ccoc4)OC(=O)C4OC423)C1(C)C` (stereo not drawn) [3beta-ACETOXYDEOXODIHYDROGEDUNIN ], “inactive”; that for `C[C@H](CO)N1C[C@H](C)[C@@H](CN(C)S(=O)(=O)c2cccs2)Oc2c(NS(=O)(=O)c3cn(C)cn3)cccc2C1=O`, “inactive”.
With `O=C(C[C@H]1C[C@@H]2c3cc(NC(=O)Nc4ccc(C(F)(F)F)cc4)ccc3O[C@@H]2[C@H](CO)O1)NCc1ccc(Cl)cc1`, the cytotoxicity call was “inactive”.
The value for `COc1ccc(CN(C)C[C@@H]2OCCCC[C@H](C)Oc3ccc(NC(=O)Nc4ccc(C(F)(F)F)cc4)cc3C(=O)N([C@@H](C)CO)C[C@H]2C)cc1` was “active”.
The result for `C[C@H](CO)N1C[C@H](C)[C@@H](CN(C)Cc2ccc(Cl)c(Cl)c2)Oc2c(NC(=O)Nc3cccc4ccccc34)cccc2C1=O` reads “active”.
The result for `C[C@@H]1CCCCO[C@H](CN(C)Cc2ccc(Cl)c(Cl)c2)[C@@H](C)CN([C@H](C)CO)C(=O)c2cc(NS(=O)(=O)c3ccc(Cl)cc3)ccc2O1` reads “inactive”; that for `Nc1ccc(CCNc2ncnc3c2ncn3[C@@H]2O[C@H](CO)[C@@H](O)[C@H]2O)cc1`, “inactive”; that for `CC(C)OC(=O)c1nnc(N)[nH]1`, “inactive”.
Turning to `COc1ccc(S(=O)(=O)Nc2ccc3c(c2)CC(=O)N([C@@H](C)CO)C[C@H](C)[C@@H](CN(C)Cc2ccc(-c4ccccc4)cc2)O3)cc1`, the cytotoxicity call was “inactive”.
The value for `COc1ccc(NC(=O)Nc2ccc3c(c2)C(=O)N([C@@H](C)CO)C[C@@H](C)[C@H](CN(C)Cc2ccc(C(=O)O)cc2)OCCCC[C@@H](C)O3)cc1` was “inactive”.
`COc1ccc(NC(=O)Nc2ccc3c(c2)CC(=O)N([C@H](C)CO)C[C@@H](C)[C@H](CN(C)Cc2ccc(Oc4ccccc4)cc2)O3)cc1`: the cytotoxicity call is “inactive”.
The value for `C[C@H](CO)N1C[C@H](C)[C@@H](CN(C)Cc2ccncc2)Oc2ccc(NS(=O)(=O)c3ccc(F)cc3)cc2C1=O` was “inactive”.
For the compound `C[C@@H](NC(=O)C[C@H]1CC[C@@H](NC(=O)CN2CCOCC2)[C@@H](CO)O1)c1ccccc1`, the cytotoxicity call is “inactive”.
The result for `CCCNC(=O)N[C@@H]1C=C[C@@H](CC(=O)N2CCN(C)CC2)O[C@@H]1CO` reads “inactive”; that for `C[C@@H]1CN([C@H](C)CO)C(=O)c2cc(NS(=O)(=O)c3ccc(Cl)cc3)ccc2O[C@H]1CN(C)Cc1ccc(C(=O)Nc2ccccc2N)cc1`, “inactive”; that for `CCCCCCOC(=O)/N=C(/N)c1ccc(NCc2nc3cc(C(=O)N(CCC(=O)OCC)c4ccccn4)ccc3n2C)cc1`, “active”.
For `C[C@H]1CN([C@@H](C)CO)C(=O)Cc2cc(NC(=O)Cc3ccccc3)ccc2O[C@@H]1CN(C)Cc1ccc(Cl)c(Cl)c1`, the cytotoxicity call was “inactive”.
The result for `C[C@@H]1CN([C@H](C)CO)C(=O)c2cc(NS(=O)(=O)c3ccccc3)ccc2O[C@@H](C)CCCCO[C@@H]1CN(C)Cc1ccccc1` reads “inactive”; that for `C[C@@H]1CCCCO[C@@H](CN(C)C(=O)Nc2cccc3ccccc23)[C@H](C)CN([C@H](C)CO)C(=O)c2cc(NC(=O)CCC(F)(F)F)ccc2O1`, “inactive”; that for `COc1ccc(NC(=O)N(C)C[C@@H]2OCCCC[C@H](C)Oc3ccc(NC(=O)Nc4cccc5ccccc45)cc3C(=O)N([C@H](C)CO)C[C@@H]2C)cc1`, “inactive”.

The values above are taken from the antibiotic and cytotoxicity screens of Wong et al. (2023).
